Inconclusive results are not listed. Active and inactive are the calls of the source. The call rests on the fitted dose curve; in most records, active means well fitted inhibition curve with a large enough effect; inconclusive means small, poorly fitted or top-dose-only effect; inactive means flat fitted curve, though single readings scatter.
test: BET inhibitor-based combinations targeting novel dependencies in MECOM-rearranged (r) AML: AML-194 cell line (AID 2202237; further: nearly all actives have a fitted effect of over 40% in size;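 on viability (% of control): plate controls were vehicle wells for no effect and wells without cells for full effect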); settings: AML-194 (MECOM-r AML) viability, CellTiter-Glo, 48 h; series mostly up to 46 µM; viability (% of control): at the top concentration
Excerpt: Ecotropic viral insertion site 1 (EVI1) is located on chromosome 3q26.2 as part of the MECOM (MDS and EVI1 complex) locus. Under normal hematopoiesis, EVI1 is a regulator of hematopoietic stem cell maintenance and self-renewal and EVI1 levels decrease as the cells differentiate. In approximately 5-10% of de novo acute myeloid leukemia (AML) EVI1 is aberrantly expressed, including Chromosomal inv(3)(q21;q26.2) or t(3;3)(q21;q26.2) alterations (MECOM-r) that account for about 50% of AML with EVI1 overexpression 31. AMLs with high levels of EVI1 have a poor prognosis and an overall survival time averaging between 10-14 months. EVI1 overexpression confers resistance in leukemia cells, highlighting the need to develop new targeted therapies for EVI1 overexpressing AMLs.
Here, we performed an unbiased chemical drug screening by evaluating the single agent activity of a collection of 2,480 oncology-focused, approved and investigational drugs (NCATS Mechanism Interrogation Plates, MIPE v5.0) against a panel of seven AML cell lines. These included four MECOM-r cell-lines (AML-191, AML-194, UCSD-AML1 and HNT-34) and three non-MECOM-r AMLs (MV4-11, OCI-AML3 and SET-2). Exploiting the mechanistic redundancy built in the library, we identified target-level sensitivities in MECOM-r AML cells and relative activity as compared to other AML subtypes.
A collection of 2480 mechanistically annotated dugs (MIPE v5.0) was used to screen four 3q26.2 rearranged AML cell lines and three non-3q26.2 rearranged AML cell lines. This library purposely exploits redundancy by including multiple inhibitors of key onco-targets, while simultaneously encompassing mechanistic diversity, targeting more than 800 distinct mechanisms of action. Briefly, cells were seeded in 5 uL of growth media using a Multidrop Combi dispenser into 1536 well white polystyrene tissue culture treated plates (Corning) at a density of 500cells/well. For each cell-line, for each of the 2480 drugs in MIPE v5.0 library, an 11-point dose curve was generated via a 1536 pin-tool. Plates were incubated for 48 hr at standard incubator conditions, covered by a stainless steel gasketed lid to prevent evaporation. Cell viability was determined by luminescence based, Cell Titer Glo assay (Promega). In detail, 3 uL of Cell Titer Glo were added to each well and plates were incubated at room temperature for 15 min with a stainless-steel lid in place. Luminescence readings were taken using a Viewlux (PerkinElmer) with a 2 s exposure time per plate. Compound dose-response curves were normalized to DMSO and empty well controls on each plate. Quantitative drug activity data from dose-response curves was determined utilizing area Under the Curve (AUC) and Z-transformed AUC (Z-AUC, a mean-centering transformation applied to each individual cell-line screened).
Potency means the concentration at half of the fitted maximal effect.

Structure (SMILES) | viability (% of control) | Potency
COc1ccc2nc3n[nH]c(C)c3c(NCCOCCO)c2c1 | 111% (inactive) | –
CS(=O)(=O)OCCCCOS(C)(=O)=O | 105% (inactive) | –
N#CC1(c2cccc(C(=O)Nc3cc(Oc4ccc5nc(NC(=O)C6CC6)sc5n4)ccc3F)c2Cl)CC1 | 64.7% (inactive) | –
C[C@](Cc1c[nH]c2ccccc12)(NC(=O)OC1C2CC3CC(C2)CC1C3)C(=O)NC[C@H](NC(=O)CCC(=O)O)c1ccccc1 (stereo not given in full) | 117% (inactive) | –
CC1(C)CNc2cc(NC(=O)c3cccnc3NCc3ccncc3)ccc21 | 105% (inactive) | –
c1cc(-c2cnn3cc(-c4ccc(OCCN5CCCCC5)cc4)cnc23)ccn1 | – | 9.34 µM (active)
Cc1[nH]nc2ccc(-c3cncc(OC[C@@H](N)Cc4ccccc4)c3)cc12 | – | 1.18 µM (active)
CCCCOc1nc(N)c2c(n1)N(Cc1cccc(CN3CCCC3)c1)CC(=O)N2 | 92% (inactive) | –
Cc1[nH]c(=O)c(C#N)cc1-c1ccncc1 | 96.7% (inactive) | –
NS(=O)(=O)c1cc2c(cc1Cl)NCNS2(=O)=O | 108% (inactive) | –
CCCCOc1c(C(=O)c2c(F)cc(C)cc2F)cnc2n[nH]cc12 | – | 3.72 µM (active)
CC(COc1ccccc1)N(CCCl)Cc1ccccc1 (stereo not given) | 98.3% (inactive) | –
Cc1cc(CS(=O)(=O)c2ccccc2)cc(OCc2ccc(CN3CCC[C@@H]3CO)cc2)c1 | – | 18.6 µM (active)
OCCn1cc(-c2cnc3nnn(Cc4ccc5ncccc5c4)c3n2)cn1 | 101% (inactive) | –
Cc1cc(OCc2nnc(SC3CCCC3)n2-c2cccnc2)ccc1-c1ccc(S(C)(=O)=O)cc1 | – | 7.42 µM (active)
Nc1ccc(-c2ccc3ncc4ccc(=O)n(-c5cccc(C(F)(F)F)c5)c4c3c2)cn1 | – | 0.0417 µM (active)
CC(=O)O[C@H]1C[C@@H]2CC[C@@H]3[C@H](CC[C@@]4(C)[C@H]3C[C@H]([N+]3(C)CCCCC3)[C@@H]4OC(C)=O)[C@@]2(C)C[C@@H]1N1CCCCC1 | 109% (inactive) | –
CC(C)[C@@H](CS(=O)(=O)C(C)C)N1C(=O)[C@@](C)(CC(=O)O)C[C@H](c2cccc(Cl)c2)[C@H]1c1ccc(Cl)cc1 | – | 2.35 µM (active)
CC(C)(C)OC(=O)N[C@H]1CCCCCC=C[C@@H]2C[C@@]2(C(=O)NS(=O)(=O)C2CC2)NC(=O)[C@@H]2C[C@@H](OC(=O)N3Cc4cccc(F)c4C3)CN2C1=O | 110% (inactive) | –
COc1cc(C[C@@H](CO)[C@H](CO)Cc2ccc(O)c(OC)c2)ccc1O | 108% (inactive) | –

Structure (SMILES) | viability (% of control) | Potency
COCCCOc1cc(C[C@@H](C[C@H](N)[C@@H](O)C[C@H](C(=O)NCC(C)(C)C(N)=O)C(C)C)C(C)C)ccc1OC | 111% (inactive) | –
OC[C@H]1OC(O)C[C@@H](O)[C@H]1O (stereo not given in full) | 101% (inactive) | –
CCOC(=O)Nc1ccc(NCc2ccc(F)cc2)nc1N | 95.9% (inactive) | –
O=c1[nH]cnc2[nH]ncc12 | 100% (inactive) | –
CC(=O)NC[C@H]1CN(c2ccc(N3CCOCC3)c(F)c2)C(=O)O1 | 97.8% (inactive) | –
COc1nc(C)cnc1NS(=O)(=O)c1cccnc1-c1ccc(-c2nnco2)cc1 | 104% (inactive) | –
COc1cccc2nc(-c3cccs3)nc(NN3C(=O)C=C(C)C3=O)c12 | – | 0.263 µM (active)
NC1=N[C@H]2[C@H](CS[C@H]2CCCCC(=O)O)N1 | 89.8% [at 15.6 µM] (inactive) | –
COc1cc2nc(-c3cc(F)ccc3O)nc(N[C@@H]3CNC[C@H]3C(C)(C)O)c2cc1OC | – | 6.61 µM (active)
COC(=O)c1ccc2c(C(=Nc3ccc(N(C)C(=O)CN4CCN(C)CC4)cc3)c3ccccc3)c(O)[nH]c2c1 | – | 5.25 µM (active)
CS(=O)(=O)c1ccc(-c2cnc(N)c(C(=O)Nc3ccccc3)n2)cc1 | – | 5.9 µM (active)
O=S(=O)(O)CCSSCCS(=O)(=O)O | 109% (inactive) | –
NC(=O)c1ncn([C@@H]2O[C@H](CO)[C@@H](O)[C@H]2O)c1O | – | inactive
CC(S)C(=O)NCC(=O)O (stereo not given) | 110% (inactive) | –
C=CCn1c(=O)c2cnc(Nc3ccc(N4CCN(C)CC4)cc3)nc2n1-c1cccc(C(C)(C)O)n1 | – | 0.742 µM (active)
COc1cc(Nc2ncc(F)c(Nc3ccc4c(n3)NC(=O)C(C)(C)O4)n2)cc(OC)c1OC | – | 7.42 µM (active)
C[C@H](c1ccc(F)cc1CCCC(=O)O)N(c1cc(F)ccc1F)S(=O)(=O)c1ccc(Cl)cc1 | 98.9% (inactive) | –
CCC[C@H](N[C@@H](C)C(=O)N1[C@@H]2CCCC[C@H]2C[C@H]1C(=O)O)C(=O)OCC | 114% (inactive) | –
O=C(Nc1nnc(-c2ccco2)o1)c1cc(-c2ccccc2)nc2ccccc12 | – | 13.2 µM (active)
NCc1c[nH]c(=S)n1[C@H]1CCc2c(F)cc(F)cc2C1 | 94% (inactive) | –
